Over roughly 68,000 sequences, “fluorescence intensity (a.u.)” has its median near 9,100; the highest 2% begin near 16,000. The full list was thinned out, with the highest values kept by preference.
target: OsWRKY34 (Oryza sativa, UniProt Q0JBA9 1-250); experiment: protein-binding microarray (RPBM); PBS, 2% BSA, 51.3 ng/ul salmon testes DNA, 50 uM zinc acetate, 200 nM TF, 25 C, 1 h; high values mean tight binding; details: protein: recombinant; tags: N-terminal polyhistidine and DsRed monomer fusion (pET32a); label: CyDye5-dUTP incorporated in the synthesized complementary strand; 3' TTTTT single-stranded linker to array surface; dsDNA, one strand shown
Sequence (Q0JBA9 entry or part of it): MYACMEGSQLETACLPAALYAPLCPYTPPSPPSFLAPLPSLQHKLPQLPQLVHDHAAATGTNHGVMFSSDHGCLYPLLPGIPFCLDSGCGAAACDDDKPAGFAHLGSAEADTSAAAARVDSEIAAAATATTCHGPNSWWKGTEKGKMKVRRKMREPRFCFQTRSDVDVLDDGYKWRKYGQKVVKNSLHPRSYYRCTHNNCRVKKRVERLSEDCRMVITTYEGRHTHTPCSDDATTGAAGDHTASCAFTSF
Outline: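 Transcription factors, each fused N-terminally to a polyhistidine tag and DsRed, were expressed in E. coli BL21-CodonPlus and purified on Ni–NTA. A custom Agilent array was made double-stranded by primer extension with Cy5-dUTP and blocked with 2% BSA. It was incubated with 200 nM protein in PBS, 2% BSA, salmon testes DNA and 50 µM zinc acetate at 25 °C for 1 h, then washed. The binding signal is per-feature fluorescence intensity (arbitrary units) read on an Axon 4000B scanner.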

Sequence	binding signal
CTACAGCCTCACACCGTCTCTCCTGCACCAGTTCCACGGACGGAGTCACCTAGTGCAG	9510 fluorescence intensity (a.u.)
TCCCCGTTACCGAGCGCCGCCGCCTCCGCCTCCACCTCTACGGAGTCACCTAGTGCAG	10100 fluorescence intensity (a.u.)
CACTAGTTTTAGTTACTAACTTATGGCTCTTGTGCTATCACGGAGTCACCTAGTGCAG	8070 fluorescence intensity (a.u.)
CTCCTGCCTGGGTTTGGTTTGGTTTGGCTTTGCTTCTTCCCGGAGTCACCTAGTGCAG	36800 fluorescence intensity (a.u.)
GGCGGTGGCGGTGACGGTGGAGGTGGAGGCGGTGTGGCATCGGAGTCACCTAGTGCAG	8420 fluorescence intensity (a.u.)
TGGATGATTTTGCCATTTTTTTCATTGCTGGTGCGGTGGTCGGAGTCACCTAGTGCAG	8460 fluorescence intensity (a.u.)
CATTATCGTCGTCGTCGTCGTCGTAGTCATGTCGTGGGGCCGGAGTCACCTAGTGCAG	8180 fluorescence intensity (a.u.)
TTGTTTGCACCGGTTTTGACAGTTCAGGGATCGGTTGTATCGGAGTCACCTAGTGCAG	8200 fluorescence intensity (a.u.)
AGGATCTTTATACACATAGCTACCACAATGGCTACAATTACGGAGTCACCTAGTGCAG	8130 fluorescence intensity (a.u.)
CAAAAACACTCCACATATTTTTCCTTTTAGTTACGTAATTCGGAGTCACCTAGTGCAG	9500 fluorescence intensity (a.u.)
GAAATATTTGACACCGTTGACTTTTTAGCATATGTTTGACCGGAGTCACCTAGTGCAG	30700 fluorescence intensity (a.u.)
GGCCGGGCGAGGCGCTGGGAGGTGGCGGCTAGCGGCGGGGCGGAGTCACCTAGTGCAG	8500 fluorescence intensity (a.u.)
TAGAGGTGGGCGGTAGGGGCTATTTCTGCAATTTTTTGGTCGGAGTCACCTAGTGCAG	9680 fluorescence intensity (a.u.)
TCGAAATGTTTGACACCGTTGACTTTTTAGCATATGTTTGCGGAGTCACCTAGTGCAG	33700 fluorescence intensity (a.u.)
TCCGCCGCCGTCTCCGCCGCCTCCAGCCATCGATCCCGGCCGGAGTCACCTAGTGCAG	8250 fluorescence intensity (a.u.)
ACCATGGGCGCACACGCTTCACTGCGTCTTTTTCCATCCACGGAGTCACCTAGTGCAG	8320 fluorescence intensity (a.u.)
TGGTGGTTTTCGTCGTCGTCGTCGTCGTCGGCTTCATATACGGAGTCACCTAGTGCAG	10100 fluorescence intensity (a.u.)
TATATATATGTGTGTGTGTGTGTGTGTGTGTGTGTGTGTGCGGAGTCACCTAGTGCAG	10100 fluorescence intensity (a.u.)
GGAGGTGGTGGCGCTGCCTCGGGGCCCCTCGCCTGGGAGGCGGAGTCACCTAGTGCAG	9800 fluorescence intensity (a.u.)
AGCTTTCACCTCATTAAGACCGGTATCTGTTGAGACTTGACGGAGTCACCTAGTGCAG	8860 fluorescence intensity (a.u.)
GGTTTGGCTTTGCTTCTTCCTCGCGCGGCGCCTCCCATCCCGGAGTCACCTAGTGCAG	9260 fluorescence intensity (a.u.)
GTGGGTTTTTTTTTTTGGTTTGTTTCTTCCTCTGGCCATTCGGAGTCACCTAGTGCAG	19800 fluorescence intensity (a.u.)
AGTTTTTGCTTGTAACGTTTCACCACTCGTCTTATTCAAACGGAGTCACCTAGTGCAG	8340 fluorescence intensity (a.u.)

From publication PMC7819943, “Rice protein-binding microarrays: a tool to detect cis-acting elements near promoter regions in rice”
